Data on seven molecules can be found in PubChem BioAssay (NCATS).

Inconclusive results are not listed. The source made the active and inactive calls. Unless noted, the call rests on the fitted dose curve; in most records, active means well fitted curve in either direction with a large enough effect (not every such curve was filed as active); inconclusive means small, poorly fitted or top-dose-only effect, or another doubt; inactive means flat fitted curve, though single readings scatter.

Experiment [1] concerns the target Lysosomal acid glucosylceramidase (Homo sapiens) (UniProt P04062). Kind of experiment: Glucocerebrosidase-p2 (AID 348; in the data active means potency below about 10 µM; further: potency means the concentration at half of the fitted maximal effect). Conditions: purified GBA, blue fluorogenic substrate, 40 min. In a few lines: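 Normal human glucocerebrosidase (0.2 nM) with blue fluorogenic substrate (80 uM final) in citrate/phosphate pH 5.9 with 10mM sodium taurocholate, 0.01% tween-20; 40 min RT, NaOH/glycine stop; fluorescence Ex 365/Em 440; AC50 from a titration from 0.6 nM upwards.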

A short description of experiment [2]: AP1 Signaling Pathway (AID 357).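 Further: ME-180 reporter cells stimulated with EGF at its EC50 level; on the % scale 0 is the no-effect control and ±100 the full control effect.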 Conditions: ME-180 AP-1-bla reporter, EGF-induced, beta-lactamase ratio, 5 h; at 7.69 µM (top of the series) unless noted. In a few lines:
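A ratiometric CCF4 readout (405 nm excitation; 460 and 530 nm emission) quantified AP-1-driven beta-lactamase in ME-180 cells after 5 h with compound and EC50 EGF; AC50 values were derived for activators and inhibitors.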

Experiment [3] has as its target Cytochrome P450 1A2 (Homo sapiens) (UniProt P05177). Put plainly: p450-cyp1a2 (AID 410; calls by dose curve;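 further: -100% = full effect of reference inhibitor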). Conditions: recombinant CYP1A2, luciferin-ME demethylation, luminescence; series mostly up to 57 µM. In a few lines:
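Read-out is luminescence from luciferin produced by CYP1A2 demethylation of Luciferin-ME (100uM, at Km). Detection reagent stopped the 60 min NADPH-dependent reaction; signals were normalized to 57 uM furafylline.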

A short description of experiment [4]: Stat Signaling Pathway (AID 446).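 Further: ME-180 cervical cancer cells given 40 pM IL-6 alongside compound; SIE-controlled beta-lactamase reporter measured as 460/530 nm FRET emission ratio; on the % scale 0 is the no-effect control and ±100 the full control effect.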 Conditions: ME-180 SIE beta-lactamase reporter, IL-6 stimulated, 5 h; at 7.69 µM (top of the series) unless noted. The procedure, abridged: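 Emission at 460 and 530 nm (excitation 405 nm) reports SIE-controlled beta-lactamase in ME-180 cells. Cells received compound with 40 pM IL-6 for 5 hrs at 37 C; data scaled between 300 pM IL-6 and 125 nM JAK-inhibitor controls.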

Experiment [5] addresses Glucocorticoid receptor (Homo sapiens) (UniProt P04150). Put plainly: GR-EFC Redistribution (AID 451; calls by dose curve; further: potency means the concentration at half of the fitted maximal effect). Conditions: CHO-K1 GR-EFC translocation, beta-gal luminescence, 2 h. The procedure, abridged:
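CHO-K1 cells stably expressing nuclear-localized β-gal enzyme acceptor and GR fused C-terminally to the enzyme donor fragment; ligand-driven nuclear translocation restores β-gal by complementation. Compounds titrated up to 46 uM final, 2 h at 37 °C; luminescence read.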

For experiment [6], the target named is Mitogen-activated protein kinase 10 (Mus musculus) (UniProt Q61831). Kind of experiment: JNK3 AlphaScreen Assay (AID 530).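 Further: kinase came from lysate of stimulated human HepG2 cells; signal reports phosphorylation of biotinylated GST-cJun 1-79 at Ser73 with 10 µM ATP; on the % scale 0 is the no-effect control and ±100 the full control effect.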 Conditions: JNK3 lysate, c-Jun phosphorylation; series mostly up to 57.1 µM. In a few lines:
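Biotinylated GST-cJun(1-79) served as substrate for JNK3 in HepG2 lysates stimulated with IL-1beta and TNF-alpha. ATP was 10 uM final, pH 7.6. Ser73 phosphorylation was quantified by AlphaScreen (680 nm excitation).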
In general terms: Bead proximity is the source of the signal in Alpha formats.

For experiment [7], the target named is 3',5'-cyclic-AMP phosphodiesterase 4B (Homo sapiens) (UniProt Q07343). Kind of experiment: qHTS Assay for Inhibitors of PDE-IV (AID 607; active means well fitted activation curve with a large enough effect in the main read-out, with a control signal flat, not every such curve was filed as active; further: % of control where 0% means no effect). Conditions: HEK293 ACTOne CNG channel cells, membrane potential fluorescence; series mostly up to 22.9 µM. In a few lines:
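The readout is membrane depolarisation from a cAMP-sensing CNG channel, detected with a potential dye at ex 535/em 590. Cells were HEK293-derived (endogenous PDE-IV) at 1000 cells/well, titrated up to 22.9 uM final.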
In general terms: qHTS replaces the single test concentration by a dilution series.

The target of experiment [8] is Cytochrome P450 3A4 (Homo sapiens) (UniProt P08684). Put plainly: qHTS Assay for Activators of Cytochrome P450 3A4 (AID 885; active means well fitted curve in the direction sought with a large enough effect; an effect the other way counts as inactive or inconclusive; further: nearly all actives have a fitted effect of over 65% in size). Conditions: recombinant CYP3A4, Luciferin-PPXE luminescence, 60 min; series mostly up to 57.1 µM. In a few lines: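 Activators are scored by enhanced luminescence from CYP3A4 conversion of luciferin-PPXE (25uM, equal to KM) to luciferin, after 60 min at RT with an NADPH-regenerating system.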
Chain of Cytochrome P450 3A4 (Homo sapiens) (P08684 whole entry, looked up): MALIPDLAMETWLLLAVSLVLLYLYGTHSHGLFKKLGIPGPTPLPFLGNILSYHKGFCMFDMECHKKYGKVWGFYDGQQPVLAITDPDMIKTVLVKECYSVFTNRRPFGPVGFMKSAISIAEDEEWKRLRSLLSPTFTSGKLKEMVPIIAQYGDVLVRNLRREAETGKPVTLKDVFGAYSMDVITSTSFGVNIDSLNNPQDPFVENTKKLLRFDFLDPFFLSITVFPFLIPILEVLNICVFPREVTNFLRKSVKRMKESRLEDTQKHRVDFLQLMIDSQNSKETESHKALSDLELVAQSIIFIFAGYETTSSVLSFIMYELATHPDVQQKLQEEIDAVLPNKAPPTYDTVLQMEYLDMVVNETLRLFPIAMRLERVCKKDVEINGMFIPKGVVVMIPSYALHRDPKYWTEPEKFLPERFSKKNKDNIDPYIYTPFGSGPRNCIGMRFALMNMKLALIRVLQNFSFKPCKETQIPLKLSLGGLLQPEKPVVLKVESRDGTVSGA

Experiment [9] concerns the target Cytochrome P450 2D6 (Homo sapiens) (UniProt P10635). Kind of experiment: qHTS Assay for Inhibitors and Substrates of Cytochrome P450 2D6 (AID 891; active means well fitted curve in the direction sought with a large enough effect; an effect the other way counts as inactive or inconclusive; further: potency means the concentration at half of the fitted maximal effect; nearly all actives have a fitted effect of over 60% in size). Conditions: recombinant CYP2D6, luciferin-ME EGE luminescence; series mostly up to 57.1 µM. In a few lines: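 Luminescent read-out of luciferin formed by 5 nM human CYP2D6 demethylating 30 uM Luciferin-ME EGE (Km level) over 60 min at room temperature after NADPH regeneration addition. Data normalized to full inhibition by 1.43 uM quinidine.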

A short description of experiment [10]: qHTS Assay for Lipid Storage Modulators (AID 1519; calls by dose curve). Conditions: Drosophila S3 cells, BODIPY lipid droplet/cell ratio, laser cytometry, cells loaded with oleic acid; for activity change, negative = inhibition: at 57.5 µM (top of the series). In a few lines:
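Cells seeded at 5,000 per well were treated with compounds over a concentration series and loaded with oleic acid (400 uM, as added). Lipid droplet fluorescence (488 nm excitation, 500-530 nm channel) was read by laser-scanning cytometry and normalized to 20 uM Triacsin C.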

Experiment [11] can be described thus: Primary qHTS for small molecule stabilizers of the endoplasmic reticulum resident proteome: Secreted ER Calcium Modulated Protein (SERCaMP) assay (AID 1508630; active means well fitted curve in the direction sought with a large enough effect; an effect the other way counts as inactive or inconclusive; further: on the % scale 0 is the no-effect control and ±100 the full control effect). Conditions: SH-SY5Y GLuc-SERCaMP (Gaussia luciferase released on ER calcium loss) secretion, thapsigargin, luminescence; series mostly up to 38.4 µM. The procedure, abridged: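 The SH-SY5Y reporter protocol was run at 3 concentrations up to 38.3 uM (primary) or 11 concentrations (follow-up): 16 h compound, 100 nM thapsigargin for 4 h, then extracellular luciferase luminescence.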

Experiment [12] has as its target Cytochrome P450 2C19 (Homo sapiens) (UniProt P33261). Kind of experiment: qHTS Assay for Inhibitors and Substrates of Cytochrome P450 2C19 (AID 899; active means well fitted curve in the direction sought with a large enough effect; an effect the other way counts as inactive or inconclusive; further: on the % scale 0 is the no-effect control and ±100 the full control effect; nearly all actives have a fitted effect of over 60% in size). Conditions: recombinant CYP2C19, luciferin-H EGE luminescence; series mostly up to 57.1 µM. The procedure, abridged:
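Human CYP2C19 (5nM) with Luciferin-H EGE at 10uM (its KM) in 50mM KPO4 was preincubated with compound for 10 min at 37C. NADPH regeneration started a 60 min 37C reaction. Luciferin was read by luminescence, normalized to 57uM ketoconazole.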

Experiment [13] can be described thus: qHTS Assay for Identification of Small Molecule Agonists for Hypoxia Response Element Signaling Pathway (AID 914; active means well fitted activation curve with a large enough effect in the signal ratio, with a control signal flat, not every such curve was filed as active; the % refers to the signal ratio; further: % of control where 0% means no effect). Conditions: ME-180 (cervical carcinoma) HRE-bla reporter, beta-lactamase ratio, CoCl2, 17 h; activation: stronger effect = higher value. The procedure, abridged: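 In Opti-MEM containing 0.5% dialyzed FBS and 10 mM HEPES, ME-180 HRE-bla cells received a compound titration and EC50 CoCl2. They were incubated 17 hours, then CCF4-loaded 2.5 hours at room temperature before ratio reading.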

Where [14] appears, read: measured here: cell count channel max response.
Setting [15] is: measured here: lipid channel max response.

Chain of Lysosomal acid glucosylceramidase (Homo sapiens) (P04062 whole entry, looked up): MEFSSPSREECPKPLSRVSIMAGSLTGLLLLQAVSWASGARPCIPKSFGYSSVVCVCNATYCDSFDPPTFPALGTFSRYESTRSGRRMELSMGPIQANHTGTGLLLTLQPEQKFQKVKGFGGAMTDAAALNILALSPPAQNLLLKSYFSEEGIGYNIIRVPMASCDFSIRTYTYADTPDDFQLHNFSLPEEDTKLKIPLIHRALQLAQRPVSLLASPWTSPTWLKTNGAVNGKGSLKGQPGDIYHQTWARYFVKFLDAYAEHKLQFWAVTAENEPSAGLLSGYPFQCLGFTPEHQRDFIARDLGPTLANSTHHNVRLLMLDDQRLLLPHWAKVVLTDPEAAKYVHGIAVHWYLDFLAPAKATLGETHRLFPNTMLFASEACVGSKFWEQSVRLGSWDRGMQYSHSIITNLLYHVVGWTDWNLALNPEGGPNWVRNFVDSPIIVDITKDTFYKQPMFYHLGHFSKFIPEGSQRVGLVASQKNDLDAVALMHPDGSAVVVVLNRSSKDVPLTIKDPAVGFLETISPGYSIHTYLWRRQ
Chain of Cytochrome P450 1A2 (Homo sapiens) (P05177 whole entry, looked up): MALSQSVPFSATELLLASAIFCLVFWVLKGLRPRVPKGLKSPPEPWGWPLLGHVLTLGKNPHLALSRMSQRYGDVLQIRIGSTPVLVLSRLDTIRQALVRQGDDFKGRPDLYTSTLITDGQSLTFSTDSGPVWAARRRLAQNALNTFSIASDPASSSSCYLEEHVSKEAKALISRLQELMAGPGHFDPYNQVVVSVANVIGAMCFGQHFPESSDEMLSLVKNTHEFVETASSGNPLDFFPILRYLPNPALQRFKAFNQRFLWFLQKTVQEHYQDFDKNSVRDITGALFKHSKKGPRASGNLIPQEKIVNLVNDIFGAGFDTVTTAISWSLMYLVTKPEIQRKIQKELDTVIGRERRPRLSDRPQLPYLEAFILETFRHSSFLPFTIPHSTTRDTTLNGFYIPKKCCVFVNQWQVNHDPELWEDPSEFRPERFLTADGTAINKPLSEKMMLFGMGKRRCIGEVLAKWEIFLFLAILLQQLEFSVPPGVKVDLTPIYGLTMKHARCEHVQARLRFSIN
Chain of Glucocorticoid receptor (Homo sapiens) (P04150 whole entry, looked up, the tested form may be a part): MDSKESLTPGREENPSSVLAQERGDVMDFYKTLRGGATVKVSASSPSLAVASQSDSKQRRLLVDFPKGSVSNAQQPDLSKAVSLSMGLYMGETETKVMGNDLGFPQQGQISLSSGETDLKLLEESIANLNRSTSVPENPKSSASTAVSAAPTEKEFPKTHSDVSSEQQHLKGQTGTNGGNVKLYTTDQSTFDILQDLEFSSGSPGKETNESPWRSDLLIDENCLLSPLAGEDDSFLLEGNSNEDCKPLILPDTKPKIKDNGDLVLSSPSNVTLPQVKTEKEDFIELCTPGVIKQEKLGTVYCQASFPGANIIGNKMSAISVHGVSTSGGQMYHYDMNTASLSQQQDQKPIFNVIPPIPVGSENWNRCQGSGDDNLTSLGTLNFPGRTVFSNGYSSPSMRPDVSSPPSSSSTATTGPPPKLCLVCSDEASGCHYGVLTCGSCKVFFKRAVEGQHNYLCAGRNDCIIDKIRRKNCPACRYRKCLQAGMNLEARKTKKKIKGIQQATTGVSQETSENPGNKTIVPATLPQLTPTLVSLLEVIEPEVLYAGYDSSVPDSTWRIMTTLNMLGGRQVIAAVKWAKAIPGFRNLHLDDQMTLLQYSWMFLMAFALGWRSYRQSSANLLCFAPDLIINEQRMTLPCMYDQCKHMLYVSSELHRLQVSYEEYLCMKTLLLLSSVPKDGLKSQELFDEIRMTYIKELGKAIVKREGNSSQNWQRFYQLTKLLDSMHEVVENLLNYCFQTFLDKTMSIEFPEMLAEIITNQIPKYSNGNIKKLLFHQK
Chain of 3',5'-cyclic-AMP phosphodiesterase 4B (Homo sapiens) (Q07343 whole entry, looked up): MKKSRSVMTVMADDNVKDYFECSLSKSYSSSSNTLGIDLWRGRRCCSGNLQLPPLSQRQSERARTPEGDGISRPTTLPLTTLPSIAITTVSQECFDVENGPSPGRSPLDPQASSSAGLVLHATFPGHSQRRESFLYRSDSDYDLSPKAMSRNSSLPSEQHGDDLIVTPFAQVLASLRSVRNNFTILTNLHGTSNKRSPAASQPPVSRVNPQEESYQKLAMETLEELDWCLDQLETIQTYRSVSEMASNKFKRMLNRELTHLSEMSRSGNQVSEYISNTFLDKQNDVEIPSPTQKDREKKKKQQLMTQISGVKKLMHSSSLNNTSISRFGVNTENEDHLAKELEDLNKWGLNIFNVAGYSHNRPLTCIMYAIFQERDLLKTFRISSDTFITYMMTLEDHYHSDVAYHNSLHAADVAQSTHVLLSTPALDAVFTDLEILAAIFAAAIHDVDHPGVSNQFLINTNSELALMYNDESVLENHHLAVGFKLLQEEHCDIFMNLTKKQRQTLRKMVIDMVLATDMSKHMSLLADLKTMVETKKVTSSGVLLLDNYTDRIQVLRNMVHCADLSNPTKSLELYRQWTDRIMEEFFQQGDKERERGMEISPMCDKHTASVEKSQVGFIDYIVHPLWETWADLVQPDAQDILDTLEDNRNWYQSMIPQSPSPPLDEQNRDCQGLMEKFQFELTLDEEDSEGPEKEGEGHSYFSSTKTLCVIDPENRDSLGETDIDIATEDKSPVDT
Chain of Cytochrome P450 2D6 (Homo sapiens) (P10635 whole entry, looked up): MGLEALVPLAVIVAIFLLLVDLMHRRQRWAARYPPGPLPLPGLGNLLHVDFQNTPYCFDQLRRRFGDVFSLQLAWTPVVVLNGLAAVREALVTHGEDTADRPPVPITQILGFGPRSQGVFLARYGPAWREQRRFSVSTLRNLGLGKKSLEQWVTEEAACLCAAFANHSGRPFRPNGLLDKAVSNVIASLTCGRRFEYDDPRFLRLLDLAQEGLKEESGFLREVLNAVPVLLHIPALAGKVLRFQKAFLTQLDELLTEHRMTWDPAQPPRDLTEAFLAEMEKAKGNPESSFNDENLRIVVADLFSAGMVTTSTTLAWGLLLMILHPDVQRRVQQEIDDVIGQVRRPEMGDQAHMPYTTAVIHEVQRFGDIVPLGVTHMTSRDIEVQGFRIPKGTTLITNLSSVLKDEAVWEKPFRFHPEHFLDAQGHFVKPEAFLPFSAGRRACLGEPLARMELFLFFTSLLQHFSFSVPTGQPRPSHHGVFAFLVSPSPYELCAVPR
Chain of Cytochrome P450 2C19 (Homo sapiens) (P33261 whole entry, looked up): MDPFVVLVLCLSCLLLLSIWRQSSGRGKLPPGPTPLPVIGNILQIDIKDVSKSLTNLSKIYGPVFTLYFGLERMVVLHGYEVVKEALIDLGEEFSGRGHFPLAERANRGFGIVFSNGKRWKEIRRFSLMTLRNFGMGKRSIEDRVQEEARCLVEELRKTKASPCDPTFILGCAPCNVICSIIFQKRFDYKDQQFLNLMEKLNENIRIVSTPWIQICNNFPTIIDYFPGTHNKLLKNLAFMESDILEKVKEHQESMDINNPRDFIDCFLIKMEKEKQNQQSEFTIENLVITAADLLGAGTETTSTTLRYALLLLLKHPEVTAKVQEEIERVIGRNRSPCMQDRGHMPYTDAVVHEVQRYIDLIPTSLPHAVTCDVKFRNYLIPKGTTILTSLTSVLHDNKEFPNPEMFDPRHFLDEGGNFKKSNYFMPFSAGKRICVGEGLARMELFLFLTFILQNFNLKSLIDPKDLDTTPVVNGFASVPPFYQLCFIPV

On to `COc1ccccc1CN1CCCC2(CCN(C(=O)c3cccn3C)CC2)C1`, for which the Potency in [1] was > 11.4 µM (inactive); in [5] it was > 46 µM (inactive); in [9], 3.16 µM (active). Further, the values for the activity change, negative = inhibition in [2] and in [10] were -2.64% (inactive) and 4.14% (inactive), respectively. Moreover, the Potency result in experiment [3], in [6], in experiment [7] and in [8] was “inactive” each time. Further, the activity, negative = inhibition in experiment [4] was 4.46% (inactive). For the same molecule, the max response in experiment [10] (setting [14]) was 21.7%; in [10] (setting [15]), 29.7%. The outcome in [11] was inactive.
Regarding `N#Cc1ccc(CN2CCC3(CC2)CCN(C(=O)c2ccncc2)CC3)cc1`, the Potency was > 11.4 µM (inactive) in experiment [1], > 46 µM (inactive) in experiment [5] and 6.31 µM (active) in experiment [9]. Also, the activity change, negative = inhibition was 1.51% (inactive) in experiment [2] and 1.92% (inactive) in experiment [10]. The Potency result in experiment [3], in [6], in [7] and in experiment [8] was “inactive” each time. Also, the activity, negative = inhibition in [4] was -3.87% (inactive). Also, the max response in [10] (setting [14]) amounted to 15.7%; in experiment [10] (setting [15]) it was 18.7%. Moreover, the result in experiment [11] was inactive.
For `O=C(c1ccncc1)N1CCC2(CCN(Cc3ccccc3)CC2)CC1`, the Potency in experiment [1] is > 11.4 µM (inactive); in experiment [5] it was > 46 µM (inactive). Also, the results for the activity change, negative = inhibition in [2] and in [10] were 3.68% (inactive) and 3.67% (inactive), respectively. Besides, the Potency entry in experiment [3], in [6], in experiment [7], in experiment [8] and in [12] was “inactive” each time. In experiment [4], the activity, negative = inhibition was -6.01% (inactive). Also, the values for the max response in experiment [10] (setting [14]) and in experiment [10] (setting [15]) were 13.9% and 18.6%, respectively. For the same molecule, the result in experiment [11] was inactive.
Turning to `Cn1cccc1C(=O)N1CCC2(CCN(Cc3ccccc3)CC2)CC1`, the Potency in experiment [1] was > 11.4 µM (inactive); in experiment [5], > 46 µM (inactive); in experiment [9], 7.94 µM (active). The values for the activity change, negative = inhibition in experiment [2] and in experiment [10] were -1.12% (inactive) and 4.86% (inactive), respectively. For the same molecule, the Potency result in experiment [3], in experiment [6] and in experiment [7] was “inactive” each time. Moreover, the activity, negative = inhibition in experiment [4] was 4.92% (inactive). Moreover, the figures for the max response in experiment [10] (setting [14]) and in experiment [10] (setting [15]) were 16.4% and 22.8%, respectively. The result in experiment [11] was inactive.
Consider `COc1ccccc1CN1CCCC2(CCN(C(=O)c3ccco3)CC2)C1`, for which the Potency is > 11.4 µM (inactive) in [1], > 46 µM (inactive) in experiment [5] and 2.51 µM (active) in [9]. The activity change, negative = inhibition in [2] is -11.6% (inactive); in experiment [10] it was 2.54% (inactive). Moreover, the Potency entry in experiment [3], in experiment [6], in experiment [7] and in [8] was “inactive” each time. The activity, negative = inhibition in [4] is -1.13% (inactive). In addition, the results for the max response in [10] (setting [14]) and in [10] (setting [15]) were 5.74% and 11.8%, respectively. Besides, the outcome in experiment [11] was inactive.
Consider `Cc1noc(C)c1C(=O)N1CCC2(CC1)CCN(c1ccncc1)CC2`, for which the Potency is > 11.4 µM (inactive) in [1] and > 46 µM (inactive) in [5]. Also, the activity change, negative = inhibition in experiment [2] was 10.3% (inactive); in [10] it was 1.45% (inactive). Also, the Potency entry in [3], in experiment [6], in [7] and in [8] was “inactive” in each case. For the same molecule, in [4], the activity, negative = inhibition was 8.12% (inactive). The figures for the max response in experiment [10] (setting [14]) and in [10] (setting [15]) were 9.32% and 12.2%, respectively. The result in experiment [11] was inactive.
For `O=C(c1cc(C(F)(F)F)cc(C(F)(F)F)c1)N1CCC2(CCN(Cc3ccccc3)CC2)CC1`, the Potency was > 11.4 µM (inactive) in experiment [1] and > 46 µM (inactive) in experiment [5]. The activity change, negative = inhibition is 9.59% (inactive) in experiment [2] and 2.31% (inactive) in experiment [10]. In addition, the Potency entry in experiment [3], in [6] and in [7] was “inactive” each time. The activity, negative = inhibition in [4] was -1.85% (inactive). Besides, the activation in experiment [13] is 4.02% (inactive). In addition, the max response in experiment [10] (setting [14]) worked out at 18.5%; in experiment [10] (setting [15]), 24.9%. Further, in experiment [11], the outcome was inactive.
